Among all 420,000 compounds or so, about 64,000 (15%) were called active. Not shown: some 27% with an inconclusive outcome. Calls follow the shape of the dose curve; as a rule, active = well fitted inhibition curve with a large enough effect; inconclusive = small, poorly fitted or top-dose-only effect; inactive = flat fitted curve, though single readings scatter. These entries were drawn from the full list. Entries that show only a call come without a potency.
Experiment: qHTS for Inhibitors of human tyrosyl-DNA phosphodiesterase 1 (TDP1): qHTS in cells in absence of CPT; also: nearly all actives have a fitted effect of over 55% in size
Conditions: DT40 Tdp1-/- hTDP1 cells, no CPT, ATP luminescence, 48 h; activity change, negative = growth inhibition: at 46.2 µM (top of the series)
Method in brief: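 Compound effects on proliferation are scored in DT40 Tdp1-/-;hTDP1 cells in the absence of CPT. ATP levels (CellTiter-Glo luminescence) are recorded after a ≥48 hr, 37 °C incubation.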
Potency is read from the fitted curve at half-maximal effect.

Compound	Potency
O=C(OC1CC2CC1[C@H]1CCCCN1C2=O)N1CCOCC1 (some centres not stated)	inactive
CN1CCN(c2ccc(S(=O)(=O)N3CCCCC3)cc2NC(=O)Cc2ccccc2F)CC1	inactive
O=C(COc1cc(Cl)c(Cl)cc1Cl)NCCc1ccccn1	inactive
O=C(CSc1nncn1-c1cccnc1)N1CCOCC1	inactive
CCOC(=O)c1nnn(-c2nonc2-n2cccc2)c1CN1CCC(C(=O)OCC)CC1	18.4 µM (active)
O=C(O)c1ccccc1NC(=O)c1ccccc1-c1ccccc1C(=O)O	inactive
Cc1cc(NC(=O)C(C)N2C(=O)c3ccccc3S2(=O)=O)no1 (configuration not stated)	inactive
CCOC(=O)C1CCCN(C(=O)c2ccc(C)c(F)c2)CC1 (configuration not stated)	inactive
COC(=O)[C@]1(C)N[C@H](CN(C)C(=O)c2ccc(C(C)(C)C)cc2)[C@@H]2C(=O)N(C)C(=O)[C@@H]21	inactive
O=C(COc1ccc(Cl)cc1)Nc1ccc(-c2nc3cc(Cl)ccc3o2)c(O)c1	inactive
O=C(NNC(=O)C1CCC1)c1ccccc1	inactive
O=C(Nc1cccnc1)c1cc2cc(Br)ccc2oc1=O	inactive
CCCN(c1ccc(C)cc1)c1nc(=O)c2cccnc2s1	18.4 µM (active)
CCCOP(=O)(c1ccc(N(C)C)cc1)C(O)c1cc(OC)c(OC)c(OC)c1 (configuration not stated)	inactive
O=S(=O)(O)c1nc2ccccc2n1Cc1ccc(Cl)cc1Cl	inactive
O=c1c(NCc2cccs2)nccn1-c1ccccc1	inactive
CCOC(=O)N1CCN(C(c2cccnc2)c2ccc3cccnc3c2O)CC1 (configuration not stated)	1.64 µM (active)
CCCOc1ccc(-c2cccc(NS(=O)(=O)c3ccccc3)c2)nn1	23.1 µM (active)
Cc1cc(C)c[n+](-c2nc3ccccc3nc2[N-]S(=O)(=O)c2cccs2)c1	inactive
CN(C)CCCN1C(=O)CSC1c1ccc([N+](=O)[O-])cc1 (configuration not stated)	inactive
Cn1cnc2c1c(=O)n(Cc1ccccc1C#N)c(=O)n2C	inactive
COc1ccc(/C=N/S(=O)(=O)c2ccccc2)cc1OC	inactive
COc1cccc(OC)c1C(=O)N1CCN(Cc2cccnc2)CC1	inactive
CCOc1ccc(-c2nc(N)ncc2-c2ccccc2OC)c(O)c1	inactive
CC(=O)Nc1cccc(Nc2nc(-c3cccs3)nc3ccccc23)c1	8.2 µM (active)
CCOc1ccc(-c2ccc(SCC(=O)N3CCOCC3)nn2)cc1	inactive
CCc1nnc(NC(=O)CCCSc2nc3ccccc3[nH]2)s1	inactive

From PubChem BioAssay AID686978 (National Center for Advancing Translational Sciences (NCATS), 2013)
